Bioassay records (PubChem BioAssay)
This is one part of a sample in which hits are shown more often than they occur.
Vaccinia pol inh – vaccinia E9 polymerase processive synthesis inhibitors, primary screen, biochemical, absorbance; Vaccinia virus DNA polymerase (E9) processive complex; in vitro processive DNA synthesis, absorbance read-out; stronger effect = lower value; normalized absorbance, % (concentration not given with the values); 0.94% of 46,000 active; AID 493162, 2011; in the data active means normalized absorbance mostly below about 85%, no sharp cut-off; inactive means mostly above about 86%
Of the large screens only hits and unclear results are named; the others gave an inactive call.

COc1ccc(C(=O)CSC2=NCCCCCC2)cc1	Vaccinia pol inh 65
CN1C(C(=O)N2CCCC2)=CC(c2cccs2)=NS1(=O)=O	none
COc1ccc2nc(/N=C(\N)NC(=O)N3c4ccccc4Sc4ccccc43)nc(C)c2c1	none
CC(C)Nc1cc(Br)c2noc3c2c1C(=O)c1ccccc1-3	none
O=C(O)CCC1CCCCCCCCCCC1	Vaccinia pol inh 74
Cc1ccc(C)n1C(CC(=O)O)c1ccc(F)cc1 (centres undefined)	none
COc1ccccc1NC(=O)COc1nsnc1N1CCOCC1	none
Cc1cc2[nH]c(=O)c(=O)[nH]c2cc1S(=O)(=O)NC1CCCC1	none
CC1=C(O)C(=O)/C(=C/N(C)C)C1	none
COC(CNC(=O)c1ccc2c(c1)N(Cc1ccc(Cl)cc1)CCS2)OC	none
Cc1ccc(C(=O)Nc2nnc(SCc3ccccc3)s2)cc1	none
COc1cccc(C2(c3ccc(O)cc3)CCCC2)c1	none
O=C(Cc1ccccc1)Nc1c2c(nn1-c1ccccc1)CSC2	none
O=C(O)c1cccc(N2C(=O)CCC2=O)c1	none
CC(C)N(C(=O)CSc1nc2ccccc2n1C)c1ccccc1	none
COc1cc(/C=C/C(=O)O)cc(S(=O)(=O)N2CCOCC2)c1OC	none
COc1ccc2c(C)cc(SCC#N)nc2c1	Vaccinia pol inh 84
Cc1cccc(CN2CCN(C(=O)CC(C)C)CC2)c1	Vaccinia pol inh 59
Cc1csc2sc(COC(=O)Nc3ccccc3)c(C)c12	none
Oc1ccc(C=NC2c3ccccc3-c3ccccc32)cc1	none
CCOC(=O)c1c(NC(=O)CN2C(=O)CCSc3ccccc32)sc2c1CCCC2	none
COc1ccc(Cc2nc(-c3ccc(Br)cc3)no2)cc1	none
COc1ccc(Cc2nccc3cc(OC)c(OC)cc23)cc1OC	none
Nc1c2c(nc3ccccc13)N(C1CCCCC1)CC2	Vaccinia pol inh 87
CCSc1nnc(-c2ccccc2)c(-c2ccccc2)n1	none
COC(=O)c1cc(C(=O)OC)cc(N2Cc3nccnc3C2=O)c1	none
Cc1ccc(/C=C/C(=O)O)o1	none
O=C1c2c(O)ccc(O)c2C(=O)c2c(NCCNCCO)ccc(NCCNCCO)c21	Vaccinia pol inh 7.8
CCn1cc(C(=O)O)c(=O)c2cnc(N3CCNCC3)nc21	none
COC(=O)c1ccc2c(c1)CCO2	none
O=C(c1ccc2c(c1)N(Cc1ccc(F)cc1)CCS2)N1CCCCC1	none
CCN1C(=O)C(=Cc2ccc(N3CCOCC3)cc2OC)C(=O)N(CC)C1=S	none
CC(=O)Nc1sccc1C(=O)O	none
Cc1ccc(/C=C/C(=O)N2CCCc3ccccc32)o1	none
Cc1cccc2sc(NN)nc12	Vaccinia pol inh 61
Cc1cc2c(C(C)C)c(O)c(O)c(C=O)c2c(O)c1-c1c(C)cc2c(C(C)C)c(O)c(O)c(C=O)c2c1O	Vaccinia pol inh 18
CC(C)(C)c1cc(/C=C2\SC(=S)NC2=O)cc(C(C)(C)C)c1O	none
CCc1ccc2c(c1)c1nc3ccccc3nc1n2CC	none
Cc1csc2c(N3CCN(C(=O)NC(C)(C)C)CC3)ncnc12	Vaccinia pol inh 60
CCN1CCCC1CNC(=O)c1cc2c(s1)-c1ccccc1SC2 (centres undefined)	Vaccinia pol inh 72.8
CC[C@@]1(O)C[C@H](O[C@H]2C[C@H](N(C)C)[C@H](O)[C@H](C)O2)c2c(cc3c(c2O)C(=O)c2c(O)cccc2C3=O)[C@H]1C(=O)OC	Vaccinia pol inh 8.9
O=C(O)Cn1c2ccc(Cl)cc2c2nc3ccccc3nc21	Vaccinia pol inh 53
CCNC(=O)C1CCCN(c2nnc(N3CCCC3=O)s2)C1 (centres undefined)	none
Cc1ccc(C)n1-c1sccc1C(=O)CC#N	none
Cc1nc2nc3ccccc3nc2n1-c1ccc(F)cc1	none
Cc1nc2ccccc2c2oc(C(=O)N3CCC(C)CC3)cc12	none
Cc1ccc(NC(=O)/C=C2/SC(=O)N(CN3CCCCC3)C2=O)cc1	none
N[C@@H](CC1CCCCC1)C(=O)O	none
Cc1ccc(Cn2nnc3c(=O)n(Cc4cccc(C)c4)cnc32)cc1	none
CCn1c2ccccc2c2cc(CN3CCN(Cc4cccc(C)c4)CC3)ccc21	none
CC1CCc2[nH]c3ccc(C(=O)O)cc3c2C1 (centres undefined)	none
O=C(O)c1ccc(C(F)(F)F)cc1	none
COC(=O)c1cc(-c2cccnc2)nc2ccccc12	none
COCCN1C(=O)/C(=C\c2ccc3c(c2)OCO3)SC1=S	none
O=C1c2cccc(O)c2C(=O)c2c(O)cccc21	none
O=C(O)CC(c1ccsc1)n1cccc1 (centres undefined)	none
O=C(O)c1ccccc1Nc1ccccc1	none
CC(CC(=O)c1ccccc1)CC(=O)c1ccccc1	none
COc1ccc2c(C)cc(Cl)nc2c1	none
CCc1c(C)nc2ccc(OC)cc2c1Cl	none
C/C(=N\n1cnnc1)c1ccc(O)cc1	none
O=C(SC1=NCCc2ccccc21)c1ccccc1	none
Cc1cc(OCc2c(C)c(C)c(C)c(C)c2C)c2cc(Cl)ccc2n1	none
CCOC(=O)c1sc(N2C(=O)C(=O)/C(=C(/O)c3ccc(OC)c(C)c3)C2c2ccccc2)nc1C (centres undefined)	Vaccinia pol inh 69
CNc1cc(=O)n(C)c(=O)n1C	none
CS[C@H](C)[C@H](OC(C)=O)C(=O)N(C)CCN(C)C (tested in a mixture with another compound)	Vaccinia pol inh 15
CCOC(=O)CSc1nnnn1-c1ccccc1	none
